The values that follow come from the OligoGym collection.
Also: reference of the scale not given here.

The first test has as its target ZFP62. In words: pooled miR-30 sensor sort-seq; sequence = guide strand. The following applies: shRNA.
TTTTATGTTGAACAAGGCGGGA: the sensor-assay potency score (higher = more potent) is -0.995.
As to TTTTCTGCTGTAGACTAGGGTA, the sensor-assay potency score (higher = more potent) was -0.796.
Consider TTTATGTTGAACAAGGCGGGAA, for which the sensor-assay potency score (higher = more potent) turned out to be 0.133.
TAATTTCTTAACAGCATTGGTT yielded a sensor-assay potency score (higher = more potent) of -0.651.
For the sequence TTTCTCTCTAGTGTGGACCCTT, the sensor-assay potency score (higher = more potent) is -0.0465.
The sequence TTATATTTGAAGGATTTCCCAC had a sensor-assay potency score (higher = more potent) of -0.915.
Turning to TAGAGCGTGAGATATAGGCTTT, the sensor-assay potency score (higher = more potent) was -0.26.
Sequence TTGAGTGTGAGATGTAGGCTTT returned a sensor-assay potency score (higher = more potent) of -0.179.
Sequence ATACATAAGGTCTCTCTCCGGT showed a sensor-assay potency score (higher = more potent) of 0.0569.

The target in a further test is ZFR2. Described as above. The following applies: shRNA.
The sequence TTTCTTCCGGTACTGCAGCCGG registered a sensor-assay potency score (higher = more potent) of -0.948.
For the sequence TAGTGAAGCTGGAGCTGCCTGG, the sensor-assay potency score (higher = more potent) was -0.835.
On to TATGGTGACCTGCATCCTGGGC, for which the sensor-assay potency score (higher = more potent) is -0.904.
Still for that read-out and setting: to TCATCCTCGGTCACCATCTGGA belongs -0.791.
As for TTAAGGTCGTTGAAACTGCACT, the sensor-assay potency score (higher = more potent) was -0.864.
Still for that read-out and setting: the same measure for TAGCTTGGTGCCGTGTAGGCGG: -0.795; for TCCGTAGCTGTAACTGTCCTGG: -0.711; for TTGGGTCTCGGCAGCTTGCTGG: -0.733.
Regarding TGTCGCAGTAGTGAAGCTGGAG, the sensor-assay potency score (higher = more potent) is -0.148.
The same measure, in the same setting: to TTCGTCGCTGAACACCTCCTCC belongs -0.823; to TCTGTCTGGTCTCTCTCGCAGG, -0.775; to TGCAGCTTGAAGACCTTCTGGT, 0.0557.

For a further test, the target named is ZFR. The description is as above. The following applies: shRNA.
In turn, TCTTCTTCTCGTCTTCGCCAGT displayed a sensor-assay potency score (higher = more potent) of -1.15.
In turn, TAGAACTTTGTGTATCTGGCGG showed a sensor-assay potency score (higher = more potent) of -0.255.
Take TTGACATTTCTATCTCCTCGGA: the sensor-assay potency score (higher = more potent) was -0.27.
In turn, TTATATTGAAGTCTGTGTCTTC gave a sensor-assay potency score (higher = more potent) of 0.707.
The sequence TTGTGTGTAACTTAACCACTTT registered a sensor-assay potency score (higher = more potent) of -0.519.
Turning to TATAACAGCAAGCTGTTTGGGT, the sensor-assay potency score (higher = more potent) turned out to be 0.358.
On the same count and under the same terms, to TTTTTCATTACATCACTGCTAG belongs 0.0706; to TTTCTCTACTAGTAACTCCATA, -1.22; to TTACATATGAGTATGAATCCTG, 0.475.
TTGTGTAGGAGACATAAGCAGG returned a sensor-assay potency score (higher = more potent) of -0.979.
The sequence TATAACCATAGTCAGTTGCTGT showed a sensor-assay potency score (higher = more potent) of -0.854.
In turn, TAGTTTTGTGTAGTAGCTGGGG registered a sensor-assay potency score (higher = more potent) of 0.0406.

For a further test, the target named is ZHX1. The description is as above. The following applies: shRNA.
As for TAGACATACAGTATTAAACTGG, the sensor-assay potency score (higher = more potent) was -0.456.
Sequence TTATGATGAACTGCAATCCGTT yielded a sensor-assay potency score (higher = more potent) of -0.993.
TAAGTATACATTTACTACGTGA displayed a sensor-assay potency score (higher = more potent) of -0.517.
Consider TTTTTTTACATATCTTGCCTGT, for which the sensor-assay potency score (higher = more potent) is -0.102.
Sequence TTTCTCTTTAAACTTTTGGGGA yielded a sensor-assay potency score (higher = more potent) of -0.716.
TAAATTAGTATGAACTTTCAGT came in with a sensor-assay potency score (higher = more potent) of -0.00447.
Sequence TTGCTCATTAAGAAACTTGTGC had a sensor-assay potency score (higher = more potent) of -0.28.
